Records with an inconclusive call do not appear. Values without a mark were called inactive. Calls follow the shape of the dose curve; as a rule, active = well fitted activation curve with a large enough effect; inconclusive = small, poorly fitted or top-dose-only effect; inactive = flat fitted curve, though single readings scatter.
Assay: Primary redox qHTS assay for identification of artifact compounds. (AID 1845223);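 also: 0% = DMSO and 100% = reference compound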
Details: Amplex Red/HRP redox cycling with DTT, fluorescence; series mostly up to 53.8 µM; redox activity (% of DA3003): at the top concentration
How it was run: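 Redox-cycling detection via DTT (250 uM final) oxidation coupled to Amplex Red (25 uM)/HRP (250 mU/mL) in HBSS. 15 min preincubation plus 30 min after DTT, room temperature. Ex/Em 525/598 nm; 4-parameter Hill fit against DMSO and 10 uM DA3003.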

Compound	redox activity (% of DA3003)
CN[C@H]1[C@H](O)[C@H](O[C@@H]2[C@@H](O)[C@H](O[C@H]3O[C@H]([C@H](C)O)[C@@H](O)[C@H](O)[C@H]3N)[C@@H](N)C[C@H]2N)OC[C@@]1(C)O	-6.25%
Cc1c(Cl)cccc1S(=O)(=O)Nc1nc(CC(=O)N2CCN(C)CC2)cs1	7.05%
CCc1c(C(=O)C(N)=O)c2c(OCC(=O)OC)cccc2n1Cc1ccccc1	10.7%
CC[C@H]1CN2CC[C@H]1C[C@H]2[C@H](O)c1ccnc2ccc(OC)cc12	-9.2%
C/C=C(\C)C(=O)O[C@H]1[C@H](OC(C)=O)[C@]2(CO)[C@H](O)[C@H](O)[C@]3(C)C(=CCC4[C@@]5(C)CC[C@H](O[C@@H]6O[C@H](C(=O)O)[C@@H](O)[C@H](O[C@@H]7OC[C@H](O)[C@H](O[C@@H]8OC[C@H](O)[C@H](O)[C@H]8O)[C@H]7O)[C@H]6O[C@@H]6O[C@H](CO)[C@@H](O)[C@H](O)[C@H]6O)C(C)(C)C5CC[C@]43C)[C@@H]2CC1(C)C (stereo not given in full)	9.29% [at 11.5 µM]
CN(C(=O)Cc1ccccc1)C(CN1CCCC1)c1ccccc1 (stereo not given)	-2.99%
Cc1cn(C[C@H](N)C(=O)O)c(=O)n(Cc2cc(-c3ccccc3)sc2C(=O)O)c1=O	-3.21%
CC12CCC3C(CCC4(O)CC(O)CCC34C=O)C1(O)CCC2C1=CC(=O)OC1 (stereo not given)	-0.433%
C[C@H]1O[C@@H](O[C@H]2C[C@@H](O)[C@]3(CO)C4C(CC[C@]3(O)C2)[C@@]2(O)CC[C@H](C3=CC(=O)OC3)[C@@]2(C)C[C@H]4O)[C@@H](O)[C@@H](O)[C@H]1O (stereo not given in full)	-9.67% [at 25.6 µM]
N#CC(OC1OC(COC2OC(CO)C(O)C(O)C2O)C(O)C(O)C1O)c1ccccc1 (stereo not given)	-15.9% [at 25.6 µM]
N#C[C@@H](O[C@@H]1O[C@H](CO[C@@H]2O[C@H](CO)[C@@H](O)[C@H](O)[C@H]2O)[C@@H](O)[C@H](O)[C@H]1O)c1ccccc1	-10% [at 25.6 µM]
CC(C)[C@@H](CN1CC[C@@](C)(c2cccc(O)c2)[C@@H](C)C1)NC(=O)[C@H]1Cc2ccc(O)cc2CN1	0.0669%
COC1CC(O[C@H]2CC[C@@]3(C)C(=CCC4C3C(O)[C@@H](O)[C@]3(C)[C@@H](C(C)=O)CC[C@]43O)C2)OC(C)C1OC1CC(OC)C(OC2OC(C)C(O)C(O)C2O)C(C)O1 (stereo not given in full)	8.26% [at 11.5 µM]
CCC(C)(C#N)O[C@@H]1O[C@H](CO)[C@@H](O)[C@H](O)[C@H]1O (stereo not given in full)	-17.2%
CCCCCCn1c(=O)c(C(=O)Nc2ccc(C(=O)OCCC)cc2)c(O)c2ccccc21	-1.37% [at 11.5 µM]
COC1C(O)C(C)OC(OC2C(CO)O[C@@H](O[C@@H]3CC4CCC5C(CC[C@]6(C)[C@@H](C7=CC(=O)OC7)CC[C@]56O)[C@@]4(C)[C@H](O)C3)C(O)C2O)C1O (stereo not given in full)	4.38% [at 25.6 µM]
COc1cc(CCNCc2ccccc2O)c(OC)cc1C#N	-0.556%
C=C(CO)C(=O)O[C@H]1C/C(C)=C/CC/C(CO)=C/[C@H]2OC(=O)C(=C)[C@H]12	-4.72%
CN1CCCC1CCOC(c1cc2nccc(C(=O)O)c2[nH]1)c1ccccc1Cl (stereo not given)	14%
COC1CC(=O)C23C(=O)NC(CC(C)C)C2C(C)=C(C)C(OO)C3/C=C(\C)CCC(O)C1O (stereo not given)	18.6% [at 25.6 µM]
C/C=C(\C)C(=O)OC1C(C)OC(OC2C(C)OC(OC3CCC4(C)C(=CCC5C4CCC4(C)C(C(C)OC6OC(COC7OC(CO)C(O)C(O)C7O)C(O)C(O)C6O)CCC54O)C3)CC2OC)C(O)C1OC (stereo not given)	-7.77% [at 11.5 µM]
CCN1CC2(COC)C3[C@@H](OC)C4C1C3(C1C[C@]3(O)[C@H](OC(=O)c5ccccc5)C1[C@]4(OC(C)=O)[C@@H](O)[C@@H]3OC)[C@H](OC)C[C@H]2O (stereo not given in full)	-2.37%
CN1C(=O)c2ccccc2NC(=O)[C@]12O[C@@H]2c1ccccc1	-13.6%
COCC1OC(=O)c2coc3c2C1(C)C1=C(C3=O)C2CCC(=O)C2(C)CC1O (stereo not given)	-7.15%
COc1ccccc1CN[C@H]1C2CCN(CC2)[C@H]1C(c1ccccc1)c1ccccc1	8.99%
C1=C2CCCN[C@H]2[C@@H]2C[C@H]1[C@H]1CCCCN1C2	-2.77%
CC(N)Cc1c[nH]c2ccccc12 (stereo not given)	-2.51%
CCc1[nH]c2ccc(OC)cc2c1CCN(C)C	-4.68%
CCC1NC(=O)C2C(Cl)C(Cl)CN2C(=O)C(C(C)O)NC(=O)CC(c2ccccc2)NC(=O)C(CO)NC1=O (stereo not given)	-8.68% [at 25.6 µM]
CC(=O)OC12C(O)C(C)C3(O)C4C=C(C)C(=O)C4CC(CO)=CC3C1C2(C)C (stereo not given)	13.9% [at 25.6 µM]

From PubChem BioAssay (NCATS)
